Experimental findings from PubChem BioAssay are described below.

A short description of experiment [1]: compounds binding Alexa647 anti-His antibody – biochemical, small-molecule microarray, 635 nm fluorescence, artefact control for SMM control protein annotation, primary screen (AID 1128).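 Further: score merges feature fluorescence with signal-to-noise for each printed compound spot.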 Conditions: higher = more signal.
The test system of experiment [2] is Human papillomavirus type 1a E7 protein (residues 1-88). Description: HPV1a E7 small-molecule binders, primary screen, biochemical, small-molecule microarray, residues 1-88, 635 nm (AID 1129). As to conditions: small-molecule microarray binding, fluorescence 635 nm; higher = more signal.
The target in experiment [3] is Focal adhesion kinase 1 (Homo sapiens) (UniProt Q05397). Description: PTK2 protein binding on printed compound slides – biochemical, small-molecule microarray, 635/667 nm fluorescence, BSA, DTT, primary screen (AID 1130).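 Further: composite of spot emission at 667 nm and signal to noise over triplicate slides.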 As to conditions: 635 nm fluorescence, higher = more signal.
Chain of Focal adhesion kinase 1 (Homo sapiens) (Q05397 whole entry, looked up): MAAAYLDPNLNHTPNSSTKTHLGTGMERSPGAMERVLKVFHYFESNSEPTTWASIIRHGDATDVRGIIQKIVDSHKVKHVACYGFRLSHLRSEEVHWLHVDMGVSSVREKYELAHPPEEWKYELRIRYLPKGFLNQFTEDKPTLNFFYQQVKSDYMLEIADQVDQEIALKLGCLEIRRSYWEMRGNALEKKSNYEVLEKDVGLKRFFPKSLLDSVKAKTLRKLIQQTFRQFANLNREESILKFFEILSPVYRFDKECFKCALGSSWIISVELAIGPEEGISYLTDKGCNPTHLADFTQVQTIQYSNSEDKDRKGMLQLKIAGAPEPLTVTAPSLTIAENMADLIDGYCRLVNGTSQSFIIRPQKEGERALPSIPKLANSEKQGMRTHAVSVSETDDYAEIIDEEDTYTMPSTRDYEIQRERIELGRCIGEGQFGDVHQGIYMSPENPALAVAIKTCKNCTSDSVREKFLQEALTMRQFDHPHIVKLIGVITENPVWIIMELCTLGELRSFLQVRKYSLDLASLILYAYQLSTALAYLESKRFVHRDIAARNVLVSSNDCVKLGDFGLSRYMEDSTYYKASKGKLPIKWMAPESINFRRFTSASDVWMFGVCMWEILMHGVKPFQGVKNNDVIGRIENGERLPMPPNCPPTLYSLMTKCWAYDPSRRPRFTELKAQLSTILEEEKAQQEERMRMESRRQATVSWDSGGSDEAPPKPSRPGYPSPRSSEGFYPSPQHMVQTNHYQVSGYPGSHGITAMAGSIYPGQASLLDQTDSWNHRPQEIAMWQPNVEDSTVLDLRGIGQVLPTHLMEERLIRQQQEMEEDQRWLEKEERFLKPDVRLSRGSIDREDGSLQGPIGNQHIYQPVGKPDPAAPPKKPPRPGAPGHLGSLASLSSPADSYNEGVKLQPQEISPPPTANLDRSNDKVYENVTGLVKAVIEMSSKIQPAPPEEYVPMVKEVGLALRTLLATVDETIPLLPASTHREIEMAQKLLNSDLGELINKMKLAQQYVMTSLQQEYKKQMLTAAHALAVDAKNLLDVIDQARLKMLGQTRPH
Experiment [4] deals with Fibrinogen (Alexa647-labelled). The experiment in a line: Alexa647-fibrinogen binding to printed small molecules – biochemical, small-molecule microarray, 635/667 nm fluorescence, artefact control for SMM control-protein annotation, profiling panel (AID 1131).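 Further: z-score merges 667 nm fluorescence with per-spot signal-to-noise over triplicate slides.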 Conditions: fibrinogen-A647 binding fluorescence, higher = more signal.
The target of experiment [5] is Follistatin (Homo sapiens) (UniProt P19883). Description: FST protein binding to printed compounds – biochemical, small-molecule microarray, 635/667 nm fluorescence, primary screen (AID 1132). Conditions: 635 nm fluorescence, higher = more signal.
Chain of Follistatin (Homo sapiens) (P19883 whole entry, looked up): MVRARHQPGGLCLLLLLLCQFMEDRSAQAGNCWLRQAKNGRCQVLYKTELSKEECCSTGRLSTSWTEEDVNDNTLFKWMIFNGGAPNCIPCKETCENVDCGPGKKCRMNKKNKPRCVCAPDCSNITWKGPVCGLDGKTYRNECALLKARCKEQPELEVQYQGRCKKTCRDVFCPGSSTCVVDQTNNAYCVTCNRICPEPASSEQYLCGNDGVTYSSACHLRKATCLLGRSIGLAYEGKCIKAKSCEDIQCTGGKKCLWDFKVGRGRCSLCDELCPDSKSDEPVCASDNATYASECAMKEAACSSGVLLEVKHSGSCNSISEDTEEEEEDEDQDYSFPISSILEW
The target of experiment [6] is Fibroblast growth factor 2 (Homo sapiens) (UniProt P09038). The experiment in a line: basic fibroblast growth factor binding to printed compounds – biochemical, small-molecule microarray, 635/667 nm fluorescence, primary screen (AID 1133). Conditions: FGF2, fluorescence 635/667, higher = more signal.
Chain of Fibroblast growth factor 2 (Homo sapiens) (P09038 whole entry, looked up): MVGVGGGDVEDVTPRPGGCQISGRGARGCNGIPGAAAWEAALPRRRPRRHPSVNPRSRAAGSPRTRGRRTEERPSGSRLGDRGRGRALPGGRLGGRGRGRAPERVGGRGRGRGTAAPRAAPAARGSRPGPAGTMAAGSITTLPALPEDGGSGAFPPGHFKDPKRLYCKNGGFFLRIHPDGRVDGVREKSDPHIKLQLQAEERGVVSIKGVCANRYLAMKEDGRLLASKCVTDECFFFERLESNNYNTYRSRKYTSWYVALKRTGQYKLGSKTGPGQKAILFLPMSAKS
Experiment [7] in a line: JC-1 mitochondrial potential readout, lung cancer cells – cell-based, A549, JC-1 fluorescence, basal, 24 h, 100 nL, profiling panel (AID 1138).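 Further: A549 lung adenocarcinoma cells under basal conditions with no added stimulus; test concentration not given here.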 Conditions: higher = more signal.
The test system of another experiment is Lefty1. Description: Lefty1 protein binding to printed compounds – biochemical, small-molecule microarray, 635/667 nm fluorescence, primary screen (AID 1139). As to conditions: fluorescence 635/667, higher = more signal.
In experiment [8] the test system is wheat germ agglutinin (Triticum aestivum), Alexa647-labelled. The experiment in a line: Alexa647-WGA lectin binding to printed small molecules – biochemical, small-molecule microarray, 635/667 nm fluorescence, artefact control for SMM control-protein annotation, profiling panel (AID 1140).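 Further: score merges 667 nm feature emission with signal to noise over triplicate slides.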 As to conditions: WGA-A647 binding, 635 nm fluorescence, higher = more signal.

Experiment [9] addresses Luciferin 4-monooxygenase (Photinus pyralis) (UniProt P08659). Description: inhibition of purified Photinus pyralis luciferase – biochemical, luminescence, purified enzyme, 2006 set, primary screen (AID 1141).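 Further: cell-free assay with purified firefly luciferase at 100 ng per well in PBS; test concentration not given here.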 As to conditions: purified firefly luciferase, SteadyGlo luminescence, 30 min; higher = more signal, called active from +8 up or from −8 down.

The source made the active and inactive calls.

Chain of Luciferin 4-monooxygenase (Photinus pyralis) (P08659 whole entry, looked up): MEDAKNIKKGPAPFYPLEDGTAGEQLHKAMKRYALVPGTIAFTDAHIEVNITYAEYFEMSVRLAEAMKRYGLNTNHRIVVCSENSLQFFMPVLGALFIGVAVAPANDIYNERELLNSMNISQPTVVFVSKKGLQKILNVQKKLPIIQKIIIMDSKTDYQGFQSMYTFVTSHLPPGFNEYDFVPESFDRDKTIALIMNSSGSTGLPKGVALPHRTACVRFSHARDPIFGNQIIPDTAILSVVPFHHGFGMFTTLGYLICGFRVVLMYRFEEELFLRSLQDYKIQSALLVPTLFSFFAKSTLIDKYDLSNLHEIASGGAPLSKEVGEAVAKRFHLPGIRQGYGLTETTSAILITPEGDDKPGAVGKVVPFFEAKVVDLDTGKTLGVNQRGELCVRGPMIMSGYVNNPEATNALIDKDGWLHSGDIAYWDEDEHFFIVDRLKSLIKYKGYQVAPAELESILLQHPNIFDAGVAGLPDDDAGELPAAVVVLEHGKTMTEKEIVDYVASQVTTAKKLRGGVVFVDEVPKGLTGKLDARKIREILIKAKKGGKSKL

As for `COC(=O)[C@@]1(Cc2ccc(F)cc2)[C@H]2c3cc(C(=O)N4CCCC4)n(Cc4ccc(C)c(F)c4F)c3C[C@H]2CN1C(=O)c1ccccc1`, the composite z-score in experiment [1] was 1.39; in experiment [2], 0.821; in [3] it was 0.572; in experiment [4] it was 0.511; in experiment [5], -0.115; in experiment [6] it was -0.132. For the same compound, the composite z-score is -0.605 with Lefty1 and 0.921 in experiment [8]. Also, the values for the z-score in [7] and in experiment [9] were -0.494 and -12.5 (active), respectively.

Turning to `C=C[C@H]1C(C(=O)OCC)=CC[C@@H](c2ccccc2)N1S(=O)(=O)c1ccc(C)cc1`, the composite z-score in experiment [1] worked out at 1.53; in experiment [2] it was 1.22; in [3], 0.736; in experiment [4], 0.964; in experiment [5], 1.2; in experiment [6], 0.0703. The composite z-score in the experiment on Lefty1 was determined as 0.325; in [8], 0.677. The z-score was 3.33 in experiment [7] and 0.26 (inactive) in [9].

Turning to `COC(=O)C1=CC(CCCO)=CC(c2cccs2)N(Cc2cccc(OC(F)(F)F)c2)C=C1C(=O)OC` (stereo not given), the composite z-score in [1] was 1.51; in [2] it was 1.23; in experiment [3] it was 2.18; in experiment [4], 0.972; in experiment [5] it was 1.23; in [6], -0.141. Besides, the composite z-score in the experiment on Lefty1 is 0.233; in [8], 1.13. Further, the z-score in experiment [7] was 1.87; in experiment [9], -1.41 (inactive).

Consider `COC(=O)C1=CC(CCCO)=CC(c2cccs2)N(C)C=C1C(=O)OC` (stereo not given), for which the composite z-score is 0.15 in [1]; -0.5 in [2]; 0.143 in experiment [3]; -0.198 in experiment [4]; -0.344 in experiment [5]; -0.498 in experiment [6]. In addition, the composite z-score in the experiment on Lefty1 was -0.307; in [8] it was 0.507. In addition, the z-score was 0.0963 in experiment [7] and -0.674 (inactive) in experiment [9].

Consider `COc1ccc(CCNC(=O)[C@@H]2c3ccccc3C(=O)N(C3CCCCC3)[C@H]2c2ccc(CO)cc2)cc1`, for which the composite z-score came to 1.01 in [1]; 0.883 in [2]; 1.19 in experiment [3]; 0.144 in experiment [4]; 0.441 in [5]; 1.74 in experiment [6]. Moreover, the composite z-score with Lefty1 is -0.359; in experiment [8], 0.771. The z-score in [7] is -0.263; in experiment [9] it was -0.323 (inactive).

Regarding `O=C(O)[C@@H]1C[C@@H]2C(=O)N3CCC[C@H]3C(=O)N2[C@@H]1c1ccc(O)cc1`, the composite z-score in experiment [1] was 2.3; in [2], 0.258; in experiment [3] it was 0.251; in experiment [4], -0.0516; in experiment [5] it was 1.42; in experiment [6], 1.07. Also, the figures for the composite z-score (with Lefty1; in experiment [8]) were 0.824 and 0.0465, respectively. Moreover, the z-score in experiment [7] was -0.269; in experiment [9] it was -0.985 (inactive).

Consider `CCOC(=O)C[C@H]1[C@H](OC(=O)c2ccc(C(=O)c3ccccc3)cc2)[C@@H](NC(=O)C2CCCCC2)c2cc(OCCCO)ccc2N1C(=O)c1ccc2ccccc2n1`, for which the composite z-score in [1] is 0.497; in [2], 0.835; in [3], 0.0096; in experiment [4] it was 0.102; in experiment [5], 0.796; in [6] it was 0.979. Also, the composite z-score was 1.41 with Lefty1 and 0.0469 in [8]. Moreover, the results for the z-score in experiment [7] and in experiment [9] were 0.956 and 0.425 (inactive), respectively.

Take `COCCCNC(=O)[C@@]1(Sc2ccc(C)cc2)CC(=O)N(C2Cc3ccccc3C2)[C@@H]1c1ccc(CO)cc1`: the composite z-score in experiment [1] was 0.72; in experiment [2], 0.336; in [3], -0.296; in experiment [4] it was -0.841; in experiment [5], -1.22; in experiment [6], -1.35. The composite z-score with Lefty1 is -1.1; in experiment [8], -1.47. In addition, the z-score was -0.318 in [7] and 0.925 (inactive) in experiment [9].

For `C=CCN1Cc2ccccc2[C@@H]2OC(c3ccc(OCCCO)cc3)=N[C@]2(CC=C)C1=O`, the composite z-score in experiment [1] came to 2.25; in [2], 1.15; in [3], 0.68; in experiment [4] it was 0.542; in experiment [5] it was 1.49; in experiment [6], 1.57. Further, the figures for the composite z-score (with Lefty1; in experiment [8]) were 1.2 and 0.667, respectively. Also, the z-score in experiment [7] is 2.5; in experiment [9], -1.91 (inactive).

Consider `CC[C@@H]1C=C(C(=O)O)[C@H](c2ccc(C#N)cc2)N1S(=O)(=O)c1ccc(C)cc1`, for which the composite z-score in [1] was 3.35; in [2], 0.845; in experiment [3] it was 0.941; in experiment [4] it was -0.0509; in experiment [5] it was -0.594; in experiment [6] it was -0.105. For the same compound, the values for the composite z-score (in the experiment on Lefty1; in [8]) were -0.833 and 1.09, respectively. For the same compound, the values for the z-score in [7] and in [9] were -0.0902 and 0.522 (inactive), respectively.

Consider `COCCOC(=O)N1C(=O)[C@@]2(c3cc(C#CC4=CCCCC4)ccc31)[C@H](c1ccccc1OCCO)N1[C@H](c3ccccc3)[C@H](c3ccccc3)OC(=O)[C@H]1[C@@H]2C(=O)N1CCN(c2ncccn2)CC1`, for which the composite z-score in experiment [1] was 0.624; in [2], 1.15; in experiment [3] it was 0.732; in [4], 0.635; in experiment [5], 0.76; in experiment [6], 0.779. The composite z-score was 0.772 in the experiment on Lefty1 and 0.343 in [8]. Moreover, the z-score in experiment [7] is -1.05; in experiment [9] it was -1.47 (inactive).

With `CCOC(=O)[C@@H]1CCCCN1C(=O)C(=O)OC`, the composite z-score is 0.234 in [1]; 0.504 in experiment [2]; 0.1 in experiment [3]; -0.23 in experiment [4]; 0.479 in experiment [5]; 0.894 in experiment [6]. For the same compound, the composite z-score was 1.29 in the experiment with Lefty1 and -0.48 in experiment [8]. For the same compound, the z-score in experiment [7] was -0.309; in [9], 0.0296 (inactive).

For the compound `O=C1CS(=O)(=O)C(c2cccc([N+](=O)[O-])c2)N1c1ccccc1` (stereo not given), the composite z-score in [1] turned out to be 1.67; in experiment [2], 1.16; in [3], 0.596; in experiment [4] it was 0.522; in experiment [5], 0.469; in [6], 0.698. Besides, the composite z-score was -0.269 with Lefty1 and 0.909 in experiment [8]. Moreover, the z-score was 1.53 in experiment [7] and -1.61 (inactive) in experiment [9].
